Source: PubChem BioAssay (National Center for Advancing Translational Sciences (NCATS))
An excerpt weighted towards active compounds, which were near 2.4% of everything screened.
AmpC det inh – AmpC beta-lactamase inhibition, detergent assay | purified AmpC, nitrocefin hydrolysis with detergent | Potency, µM (series often up to 28.7 µM), inactives show at the top dose activity change, negative = inhibition | hit rate 0.09% among 71,000 | AID 584; active means well fitted curve in the direction sought with a large enough effect; inconclusive means small, poorly fitted or top-dose-only effect; further: on the % scale 0 is the no-effect control and ±100 the full control effect
Target sequence (P00811 whole entry, looked up): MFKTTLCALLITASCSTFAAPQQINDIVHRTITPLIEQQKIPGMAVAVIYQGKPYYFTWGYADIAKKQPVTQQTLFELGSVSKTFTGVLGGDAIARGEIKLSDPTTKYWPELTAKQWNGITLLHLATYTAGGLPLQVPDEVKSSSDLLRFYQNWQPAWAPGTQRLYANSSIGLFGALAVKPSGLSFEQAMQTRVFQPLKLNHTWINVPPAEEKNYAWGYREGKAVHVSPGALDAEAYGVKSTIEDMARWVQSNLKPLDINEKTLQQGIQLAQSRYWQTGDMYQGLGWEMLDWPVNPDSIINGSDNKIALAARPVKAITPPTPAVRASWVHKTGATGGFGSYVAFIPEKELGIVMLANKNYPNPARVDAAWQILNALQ
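E. coli AmpC (5.3 nM) in 20 mM phosphate pH 7.0 with 0.01% Triton X-100, preincubated 15 min RT with compound; nitrocefin (2 uL of 800 uM stock) hydrolysis followed by 480 nm absorbance every 20 s over 4 min.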
SmPrx2 inh – blocks S. mansoni peroxiredoxin 2 enzymatic activity | Potency, µM | hit rate 0.07% among 65,000 | S. mansoni Prx2 activity coupled to TGR/GSH (TGR is thioredoxin glutathione reductase), NADPH fluorescence loss, qHTS | AID 448
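Prx2 inhibition was measured as reduced NADPH consumption when electrons flowed from NADPH through TGR and glutathione to Prx2 and H2O2. Plates were read kinetically over 8 min; enzyme reagents were held at 4 deg C during dispensing.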
LT uptake inh – anthrax lethal toxin internalization inhibition; Cells, anthrax lethal toxin internalization, FRET ratio (460/530); Potency, µM (doses to about 40 µM), for inactives: at the top dose activity change, negative = inhibition, most hits filed as inhibitors; hit rate 0.67% among 70,000; AID 912; further: on the % scale 0 is the no-effect control and ±100 the full control effect; nearly all actives have a fitted effect of over 50% in size
AmpC inh no det – inhibitors of E. coli AmpC beta-lactamase without detergent; P00811; AmpC nitrocefin hydrolysis, absorbance 480 nm, no detergent; Potency, µM (series often up to 28.7 µM), without a hit: at the top dose activity change, negative = inhibition; hit rate 1.8% among 71,000; AID 585; further: % of control where 0% means no effect
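AmpC, 20 mM phosphate pH 7.0; 15 min cpd preinc, RT; start with nitrocefin (800 uM stock); A480 kinetic read, 20 s intervals, 4 min. No-enzyme wells = negative control.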
The depositor's hits bear a star; ? = inconclusive; . = not tested or not shown; ! = repeats disagree; [ ] = remark or other dose. Unless noted, the call rests on the fitted dose curve. Potency means the concentration at half of the fitted maximal effect.

SMILES	AmpC det inh	SmPrx2 inh	LT uptake inh	AmpC inh no det
O=C(O)[C@@H](O)[C@@H](O)[C@@H]1[O][Sb][O][C@@H]1CO	-5%[5.75 µM]	0.86*	-4%[8 µM]	6%[5.75 µM]
Cc1cc(NC(=O)CCS(=O)(=O)c2nc(-c3ccccc3)cc(C(F)(F)F)n2)no1	-3%	>57	7.9µM*	-11%
COc1ccc(-c2coc3ccc(O[C@@H]4O[C@@H](COC(C)=O)[C@@H](OC(C)=O)[C@@H](OC(C)=O)[C@H]4OC(C)=O)cc3c2=O)cc1	-3%	>57	?	67%
O=C1c2ccccc2C(Nc2ccc3c(c2)OCCO3)N1c1ccccn1 (stereo not drawn)	9%	>57	?	14%
Cc1cccc(NS(=O)(=O)c2ccc(C)c(C(=O)OCC(=O)Nc3cc(C)on3)c2)c1	-6%	>57	?	10µM*
Cc1csc(Sc2nc3c(c(=O)[nH]c(=O)n3C)n2CCCc2ccccc2)n1	-5%	>57	-13%	16µM*[single pt active]
Cc1nnc(SCCc2ccccc2)[nH]c1=O	11%	>57	2%	-19%
CC(C)[C@@H]1O[C@H](/C=C\c2ccccc2)OCC1(C)C	-3%[5.75 µM]	>57	3%[8 µM]	8%[5.75 µM]
COc1ccc(N2CSC3=C(C#N)C(c4cc(OC)ccc4OC)CC(=O)N3C2)c(OC)c1 (stereo not drawn)	1%	>57	?	41%
CSc1ccc(C2C(C#N)=C(N)Oc3c2ccc(=O)c2c(C)oc(C)c32)cc1 (stereo not drawn)	-4%	>57	-29%	10µM*
CC(C)N[C@@H](C)Cc1ccc(I)cc1	-2%	>57	-4%	1%
CCn1c(=O)c2cc(C(=O)NCCN3CCOCC3)sc2c2ccccc21	12%	>57	-9%	4µM*[single pt active]
CN1CCc2cc(O)c(O)cc2[C@H](c2ccccc2)C1	-3%	>57	2%	-2%
CCc1ccc(N2CSC3=C(C#N)C(c4cccs4)CC(=O)N3C2)cc1 (stereo not drawn)	-6%	>57	-29%	-13%
Cc1cccc(N2CCN(C(=O)C3CCN(c4nnc(-n5cccc5)s4)CC3)CC2C)c1 (stereo not drawn)	5%	>57	7.9µM*	105%
Cc1ccccc1CSc1nnc(C)c(=O)[nH]1	12%	>57	-10%	4µM*[single pt active]
CCCCN(C)S(=O)(=O)c1ccc(C(=O)Nc2nnc(-c3cccs3)o2)cc1	-1%	>57	-4%	16µM*
CC(C)(C)n1nc2c(c1NC(=O)COc1ccc(Cl)cc1)CSC2	-2%	>57	?	13µM*
O=S(=O)(c1ccccc1)N1CCC2(CCN(c3ncccn3)CC2)CC1	1%	>57	-8%	-6%
COc1cccc(NS(=O)(=O)c2nc3nc(C)cc(C)n3n2)c1	13%	>57	1%	4µM*[single pt active]
Cc1cc[c]([Sb]2[O][C@H]([C@H](O)[C@H](O)C(=O)O)[C@@H](CO)[O]2)cc1	-1%[5.75 µM]	>57	-2%[8 µM]	-5%[5.75 µM]
CCN(CC)S(=O)(=O)c1ccc(NC2c3ccccc3C(=O)N2Cc2ccc3c(c2)OCO3)cc1 (stereo not drawn)	15%	>57	?	4µM*[single pt active]
Cc1ccc(-c2nn3c(C)nnc3s2)cc1NC(=O)COc1ccc(Cl)cc1	13%	>57	-11%	17%
CN1CCN(CCCN2c3ccccc3Sc3ccc(C(F)(F)F)cc32)CC1	0%[5.75 µM]	>57	10µM*!	29%[5.75 µM]
COc1ccc(-c2cc(C(F)(F)F)nc(S(=O)(=O)CCC(=O)N3CCOCC3)n2)cc1	4%	>57	?	67%
SMILES	AmpC det inh	SmPrx2 inh	LT uptake inh	AmpC inh no det
S=C=Nc1cccc(C2(N3CCCCC3)CCCCC2)c1	1%	>57	13µM*	27%
Cc1cc(C)n(-c2ccc(C(=O)OCC(=O)NCc3ccco3)cc2)n1	-1%	>57	6%	32%
COc1ccc(O[C@H]2C=C[C@@H](c3ccccc3)O[C@H]2COC(=O)CC/C(C)=N\OC[C@@H](O)[C@H]2O[C@H]3OC(C)(C)O[C@H]3[C@@H]2O)cc1	.	.	-6%[8 µM]	.
CCc1c(C)nc2cc(-c3cc(OC)cc(OC)c3)nn2c1N1CCCC1	-1%	>57	13µM*	88%
CCn1c2ccccc2c2cc(CN3CCN(C(=O)c4ccco4)CC3)ccc21	-6%	.	?	148%
CCn1c(=O)c2cc(C(=O)NCc3cccs3)sc2c2ccccc21	15%	>57	-15%	4µM*[single pt active]
Cc1csc(NC(=O)C(CC(C)C)NS(=O)(=O)c2ccc3c(c2)oc(=O)n3C)n1 (stereo not drawn)	8%	>57	1%	4µM*[single pt active]
CCOc1ccccc1N1CSC2=C(C#N)C(c3c(OC)ccc4ccccc34)CC(=O)N2C1 (stereo not drawn)	12%	>57	?	2.5µM*[single pt active]
c1ccc(B2OC[C@@H]3OB(c4ccccc4)O[C@H]([C@@H]4COB(c5ccccc5)O4)[C@@H]3O2)cc1	1.6µM*	>57	5%[8 µM]	-44%[5.75 µM]
CCOC(=O)CN1C(=O)C(O)=C(C(C)=O)C1c1ccccc1 (stereo not drawn)	-2%	>57	.	1%
CCC(C)N1CC23C=CC(O2)C(C(=O)OC)C3C1=O (stereo not drawn)	13%	>57	10%	4µM*[single pt active]
CCn1c(=O)c2cc(C(=O)Nc3cc(C)on3)sc2c2ccccc21	15%	>57	-8%	4µM*[single pt active]
CN1CSC2=C(C#N)C(c3cccc(OCc4ccccc4)c3)CC(=O)N2C1 (stereo not drawn)	13%	>57	?	4µM*[single pt active]
COc1ccc(-c2nc3cnc(Oc4ccccc4)nc3n(CCC#N)c2=O)cc1	3%	>11	?	9%
CN(C)C(=O)c1ccc(-c2ccc3ncnc(NC4CCNCC4)c3c2)cc1	6%	>57	-11%	10%
O=S(=O)(c1ccc2c(c1)OCCO2)N1CCC(c2nc3ccc(Cl)cc3[nH]2)CC1	0%	>57	13µM*	-24%
c1ccc(-c2cccc(N3CCC4(CCNCC4)CC3)c2)cc1	-3%	>57	10µM*	113%
N[C@@H](Cc1cc(O)c(O)cc1O)C(=O)O	-26%	>57	-9%	5µM*
COc1ccc(N2CSC3=C(C#N)C(c4cc(OC)c(OC)cc4OC)CC(=O)N3C2)c(OC)c1 (stereo not drawn)	12%	>57	-13%	96%
CN(C)C(=O)c1ccc(-c2nc(NCc3cccnc3)c3ccccc3n2)cc1	11%	>57	?	54%
CCn1c(=O)c2ccccc2n2c(SCC(=O)NCc3cccs3)nnc12	14%	>57	-6%	0%
CC(O)Cc1nsc(NC(=O)c2cccs2)n1 (stereo not drawn)	13%	>57	-8%	4µM*[single pt active]
COCCn1c(=O)c(-c2cc(F)cc(F)c2)nc2cnc(N(C)C)nc21	1%	>57	?	-4%
Cc1nc2cnc(N3CCOCC3)nc2n(Cc2cccs2)c1=O	1%	>57	11%	8%
N[C@]1(C(=O)O)CCc2cc(P(=O)(O)O)ccc21	-2%	>57	-10%	8%
CCn1c2ccccc2c2nnc(SCC(=O)Nc3cc(C)on3)nc21	-2%	>57	5%	-10%
Nc1ncnc2c1c(-c1ccc(Oc3ccccc3)cc1)cn2C1CCCC1	1%	>57	16µM*	28%
